A selection: hits, their analogues and other compounds. The true share with any hit is near 1.3%.
RE007 growth inh = less growth of the S. pombe RE007 Vpr strain | S. pombe RE007 Vpr strain, BacTiter-Glo ATP luminescence, 24 h | 360,000 tested, 0.21% active | Potency, µM (highest dose often 92.2 µM), for inactives: at the highest dose activity change, negative = less growth, usual class: inhibitors; active = well fitted falling curve with a large enough effect; inconclusive = small, poorly fitted or top-dose-only effect; inactive = no such curve, though single readings can be large or run the other way; note: nearly all actives have a fitted effect of over 50% in size
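Fission yeast RE007 carrying one integrated HIV-1 vpr copy, seeded at OD 0.01 in PMG+AL medium with 23 nL pinned compound. Grown 24 h at 30 degrees; viability read by BacTiter-Glo luminescence after 5 min.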
LmPK inhibitor = LmPK (Leishmania mexicana) enzyme inhibition | Q27686 | purified LmPK, Kinase-Glo ATP luminescence, 1 h | Potency, µM (top dose mostly 57.5 µM), for the others: at the top dose activity change, negative = inhibition, most hits filed as inhibitors | 290,000 tested, 0.37% active | AID 1721
Target sequence (Q27686 whole entry, looked up): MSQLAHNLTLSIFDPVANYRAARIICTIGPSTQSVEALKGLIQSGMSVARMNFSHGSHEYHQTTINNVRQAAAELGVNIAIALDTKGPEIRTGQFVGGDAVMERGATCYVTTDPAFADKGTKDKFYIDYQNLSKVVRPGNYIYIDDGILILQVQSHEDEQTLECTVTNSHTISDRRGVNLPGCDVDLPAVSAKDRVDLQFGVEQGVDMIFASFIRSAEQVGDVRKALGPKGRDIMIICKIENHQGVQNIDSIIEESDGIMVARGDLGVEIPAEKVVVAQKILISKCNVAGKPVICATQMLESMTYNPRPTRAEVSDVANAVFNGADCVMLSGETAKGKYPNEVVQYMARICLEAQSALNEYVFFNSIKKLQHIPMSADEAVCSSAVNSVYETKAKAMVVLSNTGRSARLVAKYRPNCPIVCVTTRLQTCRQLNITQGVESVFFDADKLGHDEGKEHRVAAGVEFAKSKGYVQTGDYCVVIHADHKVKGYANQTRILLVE
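In 50 mM imidazole pH 7.2 with 7 mM MgCl2, LmPK (0.1 nM) turned over PEP (0.5 mM) and ADP (0.1 mM) for 1 h at room temperature. Luciferase read-out of ATP.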
VACV Venus inh = inhibitors of vaccinia virus (Venus reporter); Vaccinia virus Venus reporter expression, fluorescence; Potency, µM (series often up to 36.5 µM), without a hit: at the top dose activity change, negative = inhibition, actives largely listed as inhibitors; 330,000 tested, 0.46% active; AID 720580; calls by dose curve; tested in A549 cells; note: nearly all actives have a fitted effect of over 30% in size
AMA1-RON2 inh = inhibitors of Plasmodium falciparum AMA1-RON2 interaction; 360,000 tested, 0.2% active; Potency, µM (top dose mostly 58.2 µM), for inactives: at the highest dose activity change, negative = inhibition, actives largely listed as inhibitors; AlphaScreen AMA1-biotinylated RON2 peptide binding;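 note: 0% = vehicle wells and -100% = peptide control; nearly all actives have a fitted effect of over 45% in size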
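AMA1 (3D7) with his tag at 25 nM final met compounds first, then biotinylated RON2 peptide at 25 nM; detection used donor plus acceptor beads, 10 µg/mL apiece, read by AlphaScreen after 30 min at room temperature.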
Tb PYK inh = inhibitors of Trypanosoma brucei pyruvate kinase; AID 624173; TbPYK enzyme, Kinase-Glo Plus ATP luminescence, 45 min; 410,000 tested, 0.12% active; Q57TT1; Potency, µM (highest dose often 76.8 µM), for inactives: top-dose activity, negative = inhibition, most hits filed as inhibitors; note: nearly all actives have a fitted effect of over 50% in size
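Glycolytic pyruvate kinase of T. brucei was incubated with substrate, test compound and 130 uM ADP for 45 minutes at room temperature. Luminescent Kinase-Glo Plus signal was measured after 10 minutes.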
VACV mCherry inh = vaccinia inhibition (mCherry reporter); Vaccinia virus mCherry reporter infection, fluorescence; Potency, µM (titrated, usually from 36.5 µM), without a hit: at the highest dose activity change, negative = inhibition, actives largely listed as inhibitors; 310,000 tested, 0.63% active; calls by dose curve; tested in A549 cells; note: nearly all actives have a fitted effect of over 35% in size
Numbers without * were called inactive; i = inactive; ? = inconclusive; / = no result given; ! = repeats disagree; [ ] = dose if it differs, or a comment. Unless noted, calls come from the whole dose curve; as a rule, active = well fitted curve in the direction sought with a large enough effect; inconclusive = small, poorly fitted or top-dose-only effect, or another doubt; inactive = no such curve, though single readings can be large; an effect the other way counts as inactive or inconclusive. Unless noted, % is set by controls: 0 for no effect and ±100 for the full control effect; potency is the fitted concentration of half-maximal effect.

SMILES | RE007 growth inh | LmPK inhibitor | VACV Venus inh | AMA1-RON2 inh | Tb PYK inh | VACV mCherry inh
Cc1cnc(SCC2CCCO2)nc1C1CCCN(Cc2nc(-c3ccccc3)cs2)C1 (centres undefined) | / | / | -8.1% | / | / | -12.1%
CCOC(=O)CCc1ccc(NC(=O)/C=C/c2ccc([N+](=O)[O-])o2)cc1 | 0.3% | / | 12.6µM* | -9.4% | 11.0% | ?
COc1ccc2sc(-c3ccc(SC)cc3)c(-c3ccc(O)cc3)c2c1 | -5.7% | / | 11.2µM* | 6.4% | 1.8% | ?
CC(C)Cn1c(-c2csc3ccccc23)n[nH]c1=S | 10.9% | 14.1µM* | -15.2% | 24.1% | ? | -18.5%
CN(C)c1ccc(CNC(=O)C2(C)Cc3c(-c4ccccc4)ccnc3O2)cc1 (centres undefined) | 6.5% | / | -22.9% | 28.2µM* | -10.4% | -6.1%
COc1cccc(CN2C(=O)NC(C)(C3CCN(Cc4cnn(C)c4C)CC3)C2=O)c1OC (centres undefined) | / | / | -10.1% | / | / | i
Cc1ccc(-n2c(-c3cccc(C)c3)n[nH]c2=S)cc1 | 2.1% | 8.91µM* | -5.6% | 65.0% | 2.82µM* | i
Cc1ccc(C(=O)Nc2cccc(-c3nc(CNC(=O)[C@@H]4C[C@@H](C)NC(=S)N4)c(C)o3)c2)s1 | / | / | -17.6% | / | / | -22.0%
O=C(NC(c1ccc(F)cc1)c1ccc2ccccc2n1)C1CCN(CCOc2ccc(F)cc2)CC1 (centres undefined) | -7.6% | / | 10µM* | ? | -3.8% | 11.2µM*
COc1ccc(NC(=O)CC2C(=O)N(CCc3ccccc3)C(=S)N2Cc2cccnc2)cc1 (centres undefined) | 14.1% | 0.2% | / | -11.5% | 0.4% | /
COc1ccccc1/C=N\NC(=O)c1c(C)nc2ccc(Cl)cn12 | 12.5% | -1.4% | / | 32.6% | 2.1% | /
N/C(=N\OC(=O)c1ccccc1Cl)c1ccccn1 | ? | 7.08µM* | / | 29.7% | ? | /
COc1cccc(N(Cc2nnc3n2CCCCC3)C(=O)Nc2cccc(Cl)c2)c1 | / | / | -0.9% | / | 1.7% | -7.1%
COc1cc(-c2cc(C)c3c(OC)ccc(OC)c3n2)cc2c1OCCN(C(=O)Cn1nc(C)cc1C)C2 | / | / | -3.9% | / | / | -20.3%
COc1cc(-n2c(-c3ccccc3)n[nH]c2=S)c(OC)cc1Cl | 6.9% | -9.3% | / | 11.7% | 3.55µM* | /
CC1(C(=O)O)CCC2(C)CCC3(C)C(=CC(=O)[C@@H]4C5(C)CC[C@H](O[C@H]6O[C@H](C(=O)O)C(O)C(O)[C@H]6O[C@@H]6O[C@H](C(=O)O)C(O)C(O)C6O)C(C)(C)[C@@H]5CCC43C)[C@@H]2C1 (some centres undefined) | / | / | / | / | 8.6% | /
Cc1cc(F)ccc1S(=O)(=O)Nc1ccccc1C(=O)NC1CCN(Cc2ccccc2)CC1 | 0.2% | / | 10µM* | -16.2% | -2.1% | ?
N=c1n(CCN2CCCCC2)c2ccccc2n1CC(O)c1ccc(Cl)c(Cl)c1 (centres undefined) | 10.1% | 6.7% | 11.2µM* | -6.3% | 1.4% | ?
c1ccc2sc(-c3cc4c(c(OC5CCOC5)c3)OCCN(Cc3cccn3-c3nccs3)C4)nc2c1 (centres undefined) | / | / | -4.9% | / | / | -12.4%
O=S(=O)(c1cccc(-c2n[nH]c(=S)n2C2CCCC2)c1)N1CCOCC1 | 0.7% | 7.5%[11.5 µM] | -9.1% | 70.9% | 6.31µM* | -15.8%
COc1cccc(-c2ccc(O)c(CNCc3cccc(OC)c3OC)c2)n1 | / | / | -10.5% | / | / | -15.2%
CCCn1c(N)c(C(=O)CSc2nc3ccccc3s2)c(=O)[nH]c1=O | 0.1% | -1.4% | -14.7% | -3.0% | 4.1% | 11.2µM*
COc1ccc(CCc2c[nH]c(=O)c3cncnc23)cc1OC | / | / | -19.4% | / | / | -3.1%
COC(=O)c1c(NC(=O)C2CCCCC2)sc2c1CCN(C(C)C)C2 | -1.5% | -0.6% | -18.7% | -1.9% | -11.3% | -23.7%
O=C(NCc1nnc2n1CCN(Cc1cc3c(cc1Cl)OCO3)CC2)c1cccc(F)c1 | / | / | -24.1% | / | / | -5.9%
CC(C)C(NS(C)(=O)=O)c1nnc2n1CCN(Cc1ccc(C#CC(C)(C)O)cc1)CC2 (centres undefined) | / | / | -3.1% | / | / | -13.2%
